Source: PubChem
The list is not random: actives were taken first. Their share in the collection is about 2.9%.
PvdQ acylase: P. aeruginosa PvdQ acylase inhibition | purified PvdQ acylase, fluorescence plate reader | inhibition, % at 10 µM | actives 0.063% (n = 340,000); in the data active = inhibition above about 30%, passing the limit was not always enough; inconclusive = no clear call, values can overlap the other calls;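 also: 0% = vehicle neutral wells and 100% = reference inhibitor wells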
MITF act: activators of MITF-driven TRPM1 promoter activity in SK-MEL-5 cells; actives 0.75% (n = 300,000); SK-MEL-5 TRPM1-promoter luciferase, 24 h; % of positive control, neutral wells = 0; AID 588334; activation, % at 12.5 µM;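 active = mean activation of at least 80% with every replicate also reaching 80%; inconclusive = mean reaches 80% but some replicate falls short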;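 also: 0% = neutral control wells and 100% = parthenolide positive control wells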
Vif inh: inhibitors of HIV Vif; HEK293T cells, Vif self-association by quenched fluorescence, imaging, 24 h; inhibition, % at 7.49 µM; actives 0.35% (n = 340,000); in the data active = inhibition above about 50%, passing the limit was not always enough; inconclusive = no clear call, values can overlap the other calls; inactive = below about 31%
N-glyco inh: N-linked glycosylation inhibition; reporter increase, % at 12.5 µM; actives 0.23% (n = 360,000); D54 ERlucT glycosylation luciferase reporter, 24 h; percent of 100 nM tunicamycin response;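 active = mean luciferase reporter signal, scaled so untreated is 0 and the glycosylation-blocking control 100, at or above a set limit in every replicate; inconclusive = mean reaches the limit but not every replicate does; inactive = mean below the limit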;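 also: luciferase carries N-glycosylation sites so blocking glycosylation raises the light; 0% = median of neutral control wells and 100% = median of 100 nM tunicamycin wells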
Wnt bcat act: activates Wnt/beta-catenin signaling in a reporter cell assay; activator, plate reader; actives 1.2% (n = 300,000); activation, % at 9.35 µM; in the data active = activation above about 30%, passing the limit was not always enough; inconclusive = no clear call, values can overlap the other calls;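 also: 0% = neutral control wells and 100% = positive control wells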
esBAF inh: blocks esBAF chromatin remodeling in mouse ES cells. Bmi1-luciferase knock-in reporter, 24 h; 100% = twice the neutral-well signal. reporter increase, % at 12.5 µM. actives 2% (n = 350,000). AID 602393; in the data active = activation above about 40%; inconclusive = no clear call, values can overlap the other calls;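 also: 0% = median of the plate's neutral control wells and 100% = double that signal; a rise in the Bmi1 reporter signal indicates esBAF inhibition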
* = called active by the depositor; u = inconclusive; x = no result shown.

SMILES | PvdQ acylase | MITF act | Vif inh | N-glyco inh | Wnt bcat act | esBAF inh
CC(C)NC(=O)N1CCCN(c2nc3ccc(Cl)cc3s2)CC1 | -8.2 | 19.2 | 6.6 | -1.1 | 30.8* | 34.7
CC(=O)c1cccc(OCc2cc(C(=O)N3C[C@@H](C)O[C@@H](C)C3)no2)c1 | -11.5 | 68.8 | 1.5 | 2.0 | 21.3 | 64.9*
O=C(CSc1nnc(C2CC2)n1C1CC1)c1cccs1 | -13.7 | -0.4 | -7.0 | -2.1 | 3.7 | 3.5
Cc1ccc(NC(=O)c2ccccc2Cl)c(Cl)c1 | 0.5 | 86.3* | 11.4 | -1.3 | 1.9 | 38.7
COc1ccc(C(=O)NCc2nnc(SCC(=O)NO)n2Cc2ccccc2)cc1 | -26.6 | -20.0 | 7.6 | 40.9* | 7.1 | x
COc1ccc(CN(C)C[C@H]2Oc3ccc(NC(=O)NC4CCCCC4)cc3C(=O)N([C@@H](C)CO)C[C@H]2C)cc1 | x | x | x | x | x | -0.5
NC(=O)c1ccccc1NC(=O)COc1ccc2c(c1)OCO2 | 5.3 | 132.4* | -6.2 | -2.4 | 25.4 | 47.8*
O=C(Cc1ccc2c(c1)OCCO2)c1c(O)cc(O)cc1O | -0.6 | 39.4 | -7.0 | -2.0 | 8.1 | 55.4*
COc1cccc(C(=O)Nc2ccc3ccccc3c2)c1 | -4.2 | x | -9.1 | -19.3 | 18.9 | -37.0
Cc1ccc2nc(N3C(=O)C(O)=C(C(=O)c4ccc(C)o4)C3c3ccco3)sc2c1 (stereo unspecified) | -5.6 | 1.0 | 2.8 | -0.1 | 18.0 | u
O=C(N/N=C/c1cccs1)c1c[nH]c2ccccc12 | -0.5 | 61.8 | -7.5 | -3.2 | 30.5* | u
O=C(C[C@H]1C=C[C@@H](NC(=O)c2ccncc2)[C@H](CO)O1)Nc1ccc(-c2ccccc2)cc1 | x | x | x | x | x | 4.9
O=C(/C=C/C=C/c1ccccc1)c1ccco1 | 21.7 | 16.0 | -0.7 | 15.3 | 39.6* | 5.1
C[C@H]1CN([C@@H](C)CO)C(=O)Cc2cc(NS(=O)(=O)c3cccs3)ccc2O[C@@H]1CN(C)C(=O)Nc1ccc(F)cc1 | x | x | x | x | x | -2.6
CC(=O)Oc1ccc(C(=O)Cc2ccc3ccccc3n2)c(O)c1C | -8.6 | 54.2 | x | -5.9 | -4.4 | x
CCc1ccc(NC(=O)Nc2ccon2)cc1 | 7.8 | 59.1 | -1.8 | -1.6 | 17.2 | 44.0*
COc1ccc(/C=N/Nc2ccc(C(=O)O)cc2)c(OC)c1OC | 5.4 | 123.8* | -2.8 | 4.0 | 12.6 | 91.4*
O=C(Nc1ccc2c(c1)CCCN2C(=O)c1ccccc1)c1ccccc1 | -2.0 | 34.4 | -0.6 | -6.3 | -1.8 | 46.1*
Cc1ccc(/C=N/NC(=O)Cn2nnc(N)n2)cc1 | -7.2 | 1.7 | 23.6 | 1.0 | 2.6 | x
C[C@@H]1CN([C@H](C)CO)C(=O)c2cccc(NC(=O)c3ccncc3)c2O[C@H]1CN(C)Cc1ccccc1 | x | x | x | x | x | 4.5
C[C@@H]1CN([C@H](C)CO)C(=O)CCCn2cc(nn2)CO[C@@H]1CN(C)C(=O)C1CC1 | x | x | x | x | x | -1.7
Cc1ccc2c(COC(=O)c3ccccc3Br)cc(=O)oc2c1 | -8.1 | 118.0* | -7.1 | -7.6 | 1.1 | 53.7*
Cc1noc(C)c1S(=O)(=O)Nc1ccc2c(c1)C(=O)N([C@H](C)CO)C[C@H](C)[C@@H](CN(C)Cc1ccc(-c3ccccc3)cc1)O2 | x | x | x | x | x | -2.8
O=C(O)c1ccccc1COc1ccccc1Cl | -12.4 | -3.0 | 12.2 | 1.3 | 3.4 | 10.3
O=C(Nc1ccc(S(=O)(=O)Nc2ncccn2)cc1)c1ccc(F)c(S(=O)(=O)N2CCOCC2)c1 | -0.4 | -1.5 | -10.0 | 1.4 | -2.0 | 0.3
Cc1ccc(NC(=O)CO/N=C/c2ccc(N(C)C)cc2)cc1 | -11.5 | 22.3 | 2.5 | 1.9 | -3.9 | x
C[C@@H]1CN([C@@H](C)CO)C(=O)c2cc(NC(=O)Cc3cn(C)c4ccccc34)ccc2O[C@H]1CN(C)C(=O)Nc1ccc(F)cc1 | x | x | x | x | x | 2.4
CC(CN)(NS(=O)(=O)c1ccccc1)c1ccccc1 (stereo unspecified) | 5.1 | x | 66.3* | -1.2 | 0.7 | 1.6
CC(C)NC(=O)N(C)C[C@@H]1Oc2ccc(NC(=O)c3ccncc3)cc2CC(=O)N([C@@H](C)CO)C[C@H]1C | x | x | x | x | x | 3.2
C[C@@H]1CCCCO[C@@H](CN(C)C(=O)c2ccncc2)[C@H](C)CN([C@@H](C)CO)C(=O)c2cc(NS(C)(=O)=O)ccc2O1 | x | x | x | x | x | 3.4
